In ChEMBL document CHEMBL3988442, “University of Dundee, Small-Polar-MMV Screening Library” (2021):
For part of these data: Potency and affinity values are given separately.

Tests used:
Set-up in all cases: scale not given: direction of the effect not stated beside the values
[1] = biological target: Protein translocase subunit SecA (Escherichia coli (strain K12)) (UniProt P10408); assay: Assay to Identify E. coli SecA ATPase Inhibitors; type: functional; conditions: 30 µM
[2] = biological target: T1, Ubiquitin-activating enzyme e1, putative (Leishmania donovani (strain BPK282A1)) (UniProt E9BSI1); assay: Leishmania donovani Ubiquitin Activating Enzyme (LdE1); type: functional; conditions: 30 µM
T1 sequence (whole entry): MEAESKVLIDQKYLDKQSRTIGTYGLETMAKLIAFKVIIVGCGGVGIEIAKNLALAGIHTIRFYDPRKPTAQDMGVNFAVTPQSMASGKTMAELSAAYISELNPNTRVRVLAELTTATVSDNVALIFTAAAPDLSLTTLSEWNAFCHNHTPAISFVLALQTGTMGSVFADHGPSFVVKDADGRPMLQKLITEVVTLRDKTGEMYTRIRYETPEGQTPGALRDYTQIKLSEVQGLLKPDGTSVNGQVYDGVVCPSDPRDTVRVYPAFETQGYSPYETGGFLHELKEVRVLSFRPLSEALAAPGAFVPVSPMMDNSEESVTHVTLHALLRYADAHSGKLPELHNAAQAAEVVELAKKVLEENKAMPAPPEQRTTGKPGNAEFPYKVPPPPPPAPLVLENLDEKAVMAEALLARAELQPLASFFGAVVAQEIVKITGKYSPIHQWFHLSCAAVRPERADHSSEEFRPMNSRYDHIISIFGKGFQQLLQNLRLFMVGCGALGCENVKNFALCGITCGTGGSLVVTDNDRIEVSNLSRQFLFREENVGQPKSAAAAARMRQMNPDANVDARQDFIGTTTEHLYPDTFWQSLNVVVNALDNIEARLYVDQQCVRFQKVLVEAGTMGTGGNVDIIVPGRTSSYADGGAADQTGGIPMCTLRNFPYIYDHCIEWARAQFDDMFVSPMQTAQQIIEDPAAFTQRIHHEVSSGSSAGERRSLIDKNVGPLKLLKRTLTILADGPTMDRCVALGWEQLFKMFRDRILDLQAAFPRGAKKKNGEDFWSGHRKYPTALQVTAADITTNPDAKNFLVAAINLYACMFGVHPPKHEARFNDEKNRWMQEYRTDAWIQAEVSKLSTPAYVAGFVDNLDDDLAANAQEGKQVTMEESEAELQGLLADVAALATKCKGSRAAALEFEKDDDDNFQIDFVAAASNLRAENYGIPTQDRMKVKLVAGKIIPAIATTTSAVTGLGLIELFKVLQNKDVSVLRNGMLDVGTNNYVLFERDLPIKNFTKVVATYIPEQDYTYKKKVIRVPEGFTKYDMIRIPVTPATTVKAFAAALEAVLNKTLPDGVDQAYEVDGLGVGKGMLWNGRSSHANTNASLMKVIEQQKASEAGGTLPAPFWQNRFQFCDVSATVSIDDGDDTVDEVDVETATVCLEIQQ

[3] = biological target: T2, Aspartate--tRNA(Asp/Asn) ligase (Mycobacterium tuberculosis (strain ATCC 25618 / H37Rv)) (UniProt P9WFW3); assay: Assay for Asp RNA synthetase-1 from Mycobacterium tuberculosis; type: functional; conditions: 30 µM; also: in the data most compounds retested in dose-response had high values
T2 sequence (whole entry): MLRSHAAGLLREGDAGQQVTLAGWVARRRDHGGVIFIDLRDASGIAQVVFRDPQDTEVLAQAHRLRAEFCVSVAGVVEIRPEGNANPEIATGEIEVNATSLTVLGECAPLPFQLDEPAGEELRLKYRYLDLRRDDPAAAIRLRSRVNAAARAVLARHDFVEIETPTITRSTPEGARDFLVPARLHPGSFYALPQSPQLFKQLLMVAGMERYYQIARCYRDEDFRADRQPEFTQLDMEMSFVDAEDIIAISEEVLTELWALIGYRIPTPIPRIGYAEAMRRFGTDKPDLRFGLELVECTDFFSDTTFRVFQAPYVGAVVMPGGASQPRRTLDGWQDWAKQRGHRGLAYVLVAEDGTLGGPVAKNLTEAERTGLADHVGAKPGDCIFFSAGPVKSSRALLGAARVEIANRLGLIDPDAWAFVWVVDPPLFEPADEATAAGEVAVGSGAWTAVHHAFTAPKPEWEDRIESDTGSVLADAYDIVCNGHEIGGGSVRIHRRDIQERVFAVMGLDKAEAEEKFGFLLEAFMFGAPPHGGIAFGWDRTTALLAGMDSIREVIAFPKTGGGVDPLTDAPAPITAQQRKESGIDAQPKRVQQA

[4] = biological target: Sialic acid-binding Ig-like lectin 9 (Homo sapiens) (UniProt Q9Y336); assay: Hs-Siglec9 ALPHAscreen SOP 20170721; conditions: 10 µM
Sequence of Sialic acid-binding Ig-like lectin 9 (Homo sapiens) (Q9Y336 whole entry): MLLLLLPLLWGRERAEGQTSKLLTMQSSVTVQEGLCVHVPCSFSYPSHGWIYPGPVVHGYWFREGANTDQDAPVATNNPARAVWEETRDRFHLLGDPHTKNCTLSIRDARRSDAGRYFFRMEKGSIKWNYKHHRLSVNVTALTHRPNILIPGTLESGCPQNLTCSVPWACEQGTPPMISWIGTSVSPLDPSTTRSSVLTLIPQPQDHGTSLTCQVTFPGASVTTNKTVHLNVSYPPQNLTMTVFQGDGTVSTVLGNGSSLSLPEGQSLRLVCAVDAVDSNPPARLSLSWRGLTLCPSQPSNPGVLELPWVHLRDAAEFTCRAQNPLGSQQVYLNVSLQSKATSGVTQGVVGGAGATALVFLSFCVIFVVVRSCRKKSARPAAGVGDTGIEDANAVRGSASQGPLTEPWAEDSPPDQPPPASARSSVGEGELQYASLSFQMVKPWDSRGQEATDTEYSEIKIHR

[5] = tested on: Trypanosoma cruzi; assay: Trypanosoma cruzi phosphomannomutase and mannose-1-phosphate guanylyltransferase assay; type: functional; conditions: 10 µM
[6] = biological target: T3, Arginase-2, mitochondrial (Homo sapiens) (UniProt P78540); assay: in vitro enzyme assay to detect the production of urea directly proportional to the activity of Arginase II; type: functional; conditions: 33.3 µM; also: in the data most compounds retested in dose-response had high values
T3 sequence (whole entry): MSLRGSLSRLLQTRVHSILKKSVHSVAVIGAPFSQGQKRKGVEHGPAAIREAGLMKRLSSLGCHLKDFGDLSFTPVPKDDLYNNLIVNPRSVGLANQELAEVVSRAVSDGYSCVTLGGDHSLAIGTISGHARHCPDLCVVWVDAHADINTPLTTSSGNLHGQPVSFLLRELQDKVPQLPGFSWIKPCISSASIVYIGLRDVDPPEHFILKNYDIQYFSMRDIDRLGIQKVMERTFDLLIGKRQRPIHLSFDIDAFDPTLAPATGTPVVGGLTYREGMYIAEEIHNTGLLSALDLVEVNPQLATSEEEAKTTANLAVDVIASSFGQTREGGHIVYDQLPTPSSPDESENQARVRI

[7] = biological target: T4, Proteasome subunit beta (Trypanosoma cruzi) (UniProt O96673); assay: Trypanosoma cruzi proteasome chymotrypsin-like activity (TcProtChymo) assay.; also: in the data most compounds retested in dose-response had high values; type: functional; conditions: 9.37 µM
T4 sequence (whole entry): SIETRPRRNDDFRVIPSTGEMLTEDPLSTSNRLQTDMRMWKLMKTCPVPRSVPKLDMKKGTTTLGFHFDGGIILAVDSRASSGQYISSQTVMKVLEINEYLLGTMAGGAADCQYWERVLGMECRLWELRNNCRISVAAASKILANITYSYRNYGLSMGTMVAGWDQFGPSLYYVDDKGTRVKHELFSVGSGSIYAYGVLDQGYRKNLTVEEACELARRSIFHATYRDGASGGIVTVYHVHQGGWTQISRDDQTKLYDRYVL

[8] = organism: Homo sapiens; assay: To identify inhibition of the IFN signalling (Jak-Stat) pathway via expression of an eGFP reporter gene under the control of an IFN-stimulated response element (ISRE) containing MxA promoter.; type: functional; conditions: 30 µM
[9] = biological target: Shiga toxin 2 (Escherichia coli O157:H7) (UniProt P09385+P09386); assay: E. coli 0.157:H7 Shiga Toxin SOP - stx2 screening assay; type: functional; conditions: 30 µM
[10] = biological target: T5, Tyrosyl-tRNA synthetase, putative (Trypanosoma cruzi (strain CL Brener)) (UniProt Q4DSP6); assay: Trypanosoma cruzi tyrosyl tRNA synthetase (TcYRS) _High Tyrosine SOP; type: functional; conditions: 30 µM; also: in the data most compounds retested in dose-response had high values
T5 sequence (whole entry): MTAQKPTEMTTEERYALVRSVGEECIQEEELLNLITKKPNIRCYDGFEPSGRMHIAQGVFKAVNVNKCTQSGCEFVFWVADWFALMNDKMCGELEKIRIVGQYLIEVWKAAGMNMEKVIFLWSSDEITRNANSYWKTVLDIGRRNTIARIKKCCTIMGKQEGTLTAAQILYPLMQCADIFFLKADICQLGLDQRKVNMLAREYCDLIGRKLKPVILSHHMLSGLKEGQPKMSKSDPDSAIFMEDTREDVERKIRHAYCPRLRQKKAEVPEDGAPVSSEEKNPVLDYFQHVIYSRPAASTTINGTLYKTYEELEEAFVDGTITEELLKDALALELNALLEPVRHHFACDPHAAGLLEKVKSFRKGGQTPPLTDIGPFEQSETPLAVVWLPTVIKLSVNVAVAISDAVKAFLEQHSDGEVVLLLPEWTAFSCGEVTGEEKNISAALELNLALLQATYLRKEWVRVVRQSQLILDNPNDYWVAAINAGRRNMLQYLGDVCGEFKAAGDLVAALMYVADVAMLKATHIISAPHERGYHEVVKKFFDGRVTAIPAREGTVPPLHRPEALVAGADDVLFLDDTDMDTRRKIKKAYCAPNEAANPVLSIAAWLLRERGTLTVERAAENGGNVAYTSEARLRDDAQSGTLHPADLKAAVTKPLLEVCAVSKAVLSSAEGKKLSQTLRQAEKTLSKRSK

[11] = biological target: T5, Tyrosyl-tRNA synthetase, putative (Trypanosoma cruzi (strain CL Brener)); assay: Trypanosoma cruzi tyrosyl tRNA synthetase (TcYRS) SOP; type: functional; conditions: 30 µM
[12] = biological target: Chromo domain-containing protein 1 (Saccharomyces cerevisiae (strain ATCC 204508 / S288c) (Baker's yeast)) (UniProt P32657); assay: ScCHD-1 Enzyme Inhibition Assay; type: functional; conditions: 30 µM; also: in the data most compounds retested in dose-response had high values
Sequence of Chromo domain-containing protein 1 (Saccharomyces cerevisiae (strain ATCC 204508 / S288c) (Baker's yeast)) (P32657 whole entry, the tested form may be a part): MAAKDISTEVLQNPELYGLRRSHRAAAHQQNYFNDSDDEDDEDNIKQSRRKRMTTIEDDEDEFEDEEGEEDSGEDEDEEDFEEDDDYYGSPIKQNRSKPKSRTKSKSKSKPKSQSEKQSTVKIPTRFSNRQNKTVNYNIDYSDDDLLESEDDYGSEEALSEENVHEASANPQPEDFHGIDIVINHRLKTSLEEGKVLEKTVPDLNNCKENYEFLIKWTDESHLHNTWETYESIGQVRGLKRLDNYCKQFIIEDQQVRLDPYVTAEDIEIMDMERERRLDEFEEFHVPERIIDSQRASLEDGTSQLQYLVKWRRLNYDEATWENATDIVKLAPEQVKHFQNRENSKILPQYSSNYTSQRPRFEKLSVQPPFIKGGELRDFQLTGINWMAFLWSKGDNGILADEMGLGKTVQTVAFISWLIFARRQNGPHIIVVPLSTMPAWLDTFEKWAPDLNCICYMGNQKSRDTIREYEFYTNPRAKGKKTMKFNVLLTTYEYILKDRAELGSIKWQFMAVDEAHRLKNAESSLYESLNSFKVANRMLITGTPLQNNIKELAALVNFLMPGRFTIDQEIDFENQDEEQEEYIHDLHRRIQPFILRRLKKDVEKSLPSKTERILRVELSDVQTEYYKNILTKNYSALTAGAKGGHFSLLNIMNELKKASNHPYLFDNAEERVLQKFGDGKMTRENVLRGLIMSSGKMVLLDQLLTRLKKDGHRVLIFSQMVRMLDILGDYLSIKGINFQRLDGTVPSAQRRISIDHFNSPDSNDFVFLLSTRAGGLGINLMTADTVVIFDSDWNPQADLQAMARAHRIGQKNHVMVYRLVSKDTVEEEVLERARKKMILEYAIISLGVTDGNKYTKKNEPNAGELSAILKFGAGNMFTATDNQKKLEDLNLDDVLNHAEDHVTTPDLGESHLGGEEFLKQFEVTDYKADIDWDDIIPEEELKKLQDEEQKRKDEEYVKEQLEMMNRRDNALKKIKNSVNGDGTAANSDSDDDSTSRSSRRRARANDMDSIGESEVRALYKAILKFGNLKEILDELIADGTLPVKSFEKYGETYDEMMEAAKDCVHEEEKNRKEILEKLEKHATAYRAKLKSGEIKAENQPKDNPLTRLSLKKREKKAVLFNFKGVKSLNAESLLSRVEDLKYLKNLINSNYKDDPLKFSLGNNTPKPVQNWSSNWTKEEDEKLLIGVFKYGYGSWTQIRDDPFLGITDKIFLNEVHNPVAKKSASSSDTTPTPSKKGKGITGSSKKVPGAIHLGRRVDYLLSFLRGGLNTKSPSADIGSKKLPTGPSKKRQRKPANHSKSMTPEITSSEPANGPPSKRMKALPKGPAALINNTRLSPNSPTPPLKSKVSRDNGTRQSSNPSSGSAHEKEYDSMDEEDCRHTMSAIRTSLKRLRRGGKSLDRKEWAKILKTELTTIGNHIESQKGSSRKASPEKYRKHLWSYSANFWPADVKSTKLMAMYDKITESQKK

Sequence of Protein translocase subunit SecA (Escherichia coli (strain K12)) (P10408 whole entry): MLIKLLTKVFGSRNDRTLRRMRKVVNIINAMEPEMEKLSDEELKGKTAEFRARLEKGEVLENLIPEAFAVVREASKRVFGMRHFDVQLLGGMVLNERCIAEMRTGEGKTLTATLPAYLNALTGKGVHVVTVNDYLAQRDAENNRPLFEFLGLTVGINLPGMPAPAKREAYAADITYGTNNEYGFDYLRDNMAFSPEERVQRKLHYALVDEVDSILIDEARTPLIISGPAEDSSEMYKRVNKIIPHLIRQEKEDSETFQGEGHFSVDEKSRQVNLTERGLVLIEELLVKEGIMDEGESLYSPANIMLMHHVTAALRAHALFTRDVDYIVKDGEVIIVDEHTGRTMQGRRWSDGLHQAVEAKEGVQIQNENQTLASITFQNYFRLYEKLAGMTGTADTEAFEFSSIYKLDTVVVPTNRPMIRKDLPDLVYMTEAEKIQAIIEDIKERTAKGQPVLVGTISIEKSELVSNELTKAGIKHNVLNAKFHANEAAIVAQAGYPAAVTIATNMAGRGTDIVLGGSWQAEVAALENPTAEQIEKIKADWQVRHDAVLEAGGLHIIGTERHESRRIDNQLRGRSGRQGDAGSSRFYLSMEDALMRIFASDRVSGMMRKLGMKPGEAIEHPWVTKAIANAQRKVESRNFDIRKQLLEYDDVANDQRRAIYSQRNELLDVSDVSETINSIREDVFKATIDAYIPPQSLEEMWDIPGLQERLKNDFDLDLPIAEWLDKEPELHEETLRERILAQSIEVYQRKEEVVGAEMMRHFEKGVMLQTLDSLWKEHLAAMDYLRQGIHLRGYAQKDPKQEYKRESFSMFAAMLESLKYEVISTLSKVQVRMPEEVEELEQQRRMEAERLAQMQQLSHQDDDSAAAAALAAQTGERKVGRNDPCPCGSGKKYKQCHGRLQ

## c1ccc(N2CCCC3(CCN(Cc4cccs4)C3)C2)nc1 (stereo not given)
[1]
  Percent Effect: -7.4%
[2]
  Percent Effect: 16.9%
[3]
  Percent Effect: -1.46%
[4]
  Percent Effect: -2.35%
[5]
  Percent Effect: -2.81%
[6]
  Percent Effect: -0.913%
[7]
  Percent Effect: 10.4%
[8]
  Percent Effect: 17.3%
[9]
  Percent Effect: 5.58%
[10]
  Percent Effect: 1.93%
[11]
  Percent Effect: -2.5%
[12]
  Percent Effect: -9.64%

## CC(C)(C)n1cc(C(=O)NCCCn2ccnc2)c2cccnc21
[1]
  Percent Effect: 3.93%
[2]
  Percent Effect: 17.3%
[3]
  Percent Effect: 6.13%
[4]
  Percent Effect: -8.62%
[5]
  Percent Effect: 4.73%
[6]
  Percent Effect: 1.77%
[7]
  Percent Effect: 19.1%
[8]
  Percent Effect: 29.9%
[9]
  Percent Effect: -3.75%
[10]
  Percent Effect: 2.12%
[11]
  Percent Effect: 15%
[12]
  Percent Effect: -24.1%

## c1cnc(N2CCC3(COCCN(CC4CC4)C3)C2)nc1 (stereo not given)
[1]
  Percent Effect: -1.87%
[2]
  Percent Effect: 3.9%
[3]
  Percent Effect: 6.45%
[4]
  Percent Effect: -2.75%
[5]
  Percent Effect: -3.21%
[6]
  Percent Effect: 0%
[7]
  Percent Effect: 14.2%
[8]
  Percent Effect: -5.95%
[9]
  Percent Effect: 3.4%
[10]
  Percent Effect: 3.68%
[11]
  Percent Effect: 10.3%
[12]
  Percent Effect: -1.41%

## COCC(C)NC(=O)c1cn(C(C)(C)C)c2ncccc12 (stereo not given)
[1]
  Percent Effect: 0.871%
[2]
  Percent Effect: 14.7%
[3]
  Percent Effect: 4.78%
[4]
  Percent Effect: -9.18%
[5]
  Percent Effect: 4.93%
[6]
  Percent Effect: 0.443%
[7]
  Percent Effect: 18.2%
[8]
  Percent Effect: 6.95%
[9]
  Percent Effect: -13.5%
[10]
  Percent Effect: 0%
[11]
  Percent Effect: 10%
[12]
  Percent Effect: -22.6%

## O=C(Cc1c(F)cccc1F)N1CCN(CC(=O)N2CCCC2)CC1
[1]
  Percent Effect: -1.5%
[2]
  Percent Effect: -1.3%
[3]
  Percent Effect: -5.83%
[4]
  Percent Effect: -2.19%
[5]
  Percent Effect: -0.938%
[6]
  Percent Effect: 4.57%
[7]
  Percent Effect: 22.1%
[8]
  Percent Effect: 12.9%
[9]
  Percent Effect: 16.1%
[10]
  Percent Effect: 4.83%
[11]
  Percent Effect: 10%
[12]
  Percent Effect: -6.7%
